Assay outcomes: PubChem BioAssay, several laboratories
TLR4-MyD88 BLA – inhibitors of human TLR4-MyD88 binding; 0.18% of 200,000 active; O00206+Q99836; HeLa CL3-4 TLR4/MyD88 BLA complementation, FRET ratio; inhibition, % at 8.4 µM; in the data active = inhibition above about 25%;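 note: 0% = vehicle and 100% = reference inhibitor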
ANO1 block – blocks the mouse calcium-activated chloride channel TMEM16A; Q8BHY3; HEK293 TMEM16A/YFP iodide influx fluorescence, ionomycin; normalized B-score (activity score, 25-100; higher = stronger inhibition) at 10 µM; 1.2% of 310,000 active;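 active = ratio plate-corrected score three or more library SD toward inhibition, starting fluorescence score within five deviations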;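 note: score derived from kinetic fluorescence span divided by baseline fluorescence per well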
ANO1 activ – activators or potentiators of mouse TMEM16A chloride channel; Q8BHY3; HEK293 TMEM16A/YFP-H148Q/I152L, iodide quench fluorescence; active compounds read low; 0.3% of 340,000 active; B-score at 10 µM; AID 623877;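 active = fluorescence-ratio B-score plate-corrected deviation score at least 3 library SD below zero, with starting fluorescence score within 5 deviations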;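 note: channel opened by trigger with iodide after compound preincubation; score built on the fluorescence ratio of max minus min over baseline; more negative score means more quench and so TMEM16A activation or potentiation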
m5-HT2A agonist – activates the mouse 5-HT2A serotonin receptor; CHO-K1 mHTR2A beta-arrestin complementation, luminescence; percent of 30 µM serotonin response; activation, % at 7.6 µM; 0.66% of 360,000 active; AID 624169;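 active = activation above a run cutoff, the mean activation of all tested compounds plus 3 SD, cut at about 14% in these data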;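 note: 0% = plate median of compound wells and 100% = 30 µM serotonin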
TLR9-MyD88 block – TLR9-MyD88 interaction inhibition | CHO BLA complementation TLR9-MyD88, CCF4 FRET ratio | inhibition, % at 4.98 µM | Q9NR96+Q99836 | 0.21% of 340,000 active | AID 504734;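 active = inhibition above the mean over all tested compounds plus 3 SD, cut at about 21% in these data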;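 note: 0% = DMSO only wells and 100% = clavulanate BLA inhibitor control wells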
NOD2-RIPK2 inh – NOD2-RIPK2 protein interaction inhibition | O43353 | CHO BLA complementation NOD2-RIPK2, CCF4 ratio | 0.38% of 360,000 active | inhibition, % at 4.98 µM | AID 624267; in the data active = inhibition above about 21%;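 note: 0% = vehicle only and 100% = reference blocker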
Numbers without * were called inactive; i = inactive; / = no result given. A selection: hits, their analogues and other compounds. The true share with any hit is near 2.4%.

SMILES	TLR4-MyD88 BLA	ANO1 block	ANO1 activ	m5-HT2A agonist	TLR9-MyD88 block	NOD2-RIPK2 inh
COc1cccc(-n2c(CNc3ccc(F)cc3)nnc2SCC(N)=O)c1	0	i	i	4	-10	-9
O=C(O)c1cc(-c2ccc(-c3c(-c4ccc5c(c4)OCO5)noc3-c3ccsc3)cc2)nc2ccccc12	/	100*	i	1	-12	-17
N#CC(C#N)=Cc1cccn1-c1ccc(S(N)(=O)=O)cc1	-1	i	-6.1*	9	7	-9
O=C(NC1CCCCC1)N1CCCCCC1	-12	i	i	5	-6	8
CCCCCCn1cc(CN2CC(N(C)C)CS2(=O)=O)nn1 (configuration not stated)	/	/	/	4	/	3
COc1cc(C(=O)NCC(=O)OCC(=O)c2ccc[nH]2)cc(OC)c1OC	-8	i	i	-2	-4	-7
Cc1ccc2c(c1)c(N=O)c(O)n2Cc1ccc(Cl)cc1	17	i	i	-1	13	1
CCCc1cc(=O)[nH]c(SCC(=O)N2CCN(S(=O)(=O)c3ccc(Cl)cc3)CC2)n1	4	i	i	1	-8	-12
Cc1cc(OC(C)C(=O)NCCc2c[nH]c3ccccc23)c2c(C)cc(=O)oc2c1 (configuration not stated)	/	i	-10*	-4	-13	1
CCn1c(=NC(=O)CS(=O)(=O)c2ccc(C)cc2)sc2cccc(OC)c21	/	100*	i	1	-2	-5
COc1ccc(NC(=S)NNC(=O)CCn2cc([N+](=O)[O-])cn2)cc1	-1	i	i	6	-9	-3
COC(=O)c1sc(-c2ccc(C(C)(C)C)cc2)cc1NC(=O)c1ccccc1C(=O)O	/	100*	i	1	-3	-9
COc1ccc(NC(=O)C(c2ccc(C(F)(F)F)cc2)n2c(=O)c(-c3ccco3)nc3ccccc32)cc1 (configuration not stated)	/	/	/	-3	/	-8
COc1ccc(CNCCS(=O)(=O)NCc2ccccc2)cc1	/	/	/	-6	-3	6
CCN(CC)S(=O)(=O)c1cc(NC(=O)CNc2cccc(S(=O)(=O)N3CCCC3)c2)ccc1C	/	100*	i	9	-1	5
CC(=O)c1ccc(OCc2cc(C(=O)N3CCCCCCC3)no2)cc1	/	i	i	-6	0	-5
CCc1ccc(-c2cc(C)no2)cc1S(=O)(=O)N1CCN(c2ccccc2F)CC1	/	i	i	3	1	3
COc1ccc(/C=N/NC(=O)c2cc[n+]([O-])cc2)cc1OC	/	i	i	-1	-5	-6
O=C(NC1CCCCCC1)c1c(F)c(F)c(F)c(F)c1F	2	i	i	4	0	-6
Cc1nnc2n(C3CCCCC3)c(=O)c3c4c(sc3n12)COC(C)(C)C4	-17	i	-15*	2	-6	-2
N#C/C(=N\Nc1cccc(C(F)(F)F)c1)C(=O)c1csc(-c2cccnc2)n1	/	100*	i	8	-2	-7
O=C(Nc1nnc(-c2ccc3c(c2)CCCC3)o1)C1COc2ccccc2O1 (configuration not stated)	16	25*	i	-6	1	-2
COc1ccc(-c2oc(NC(=O)CSc3ncn[nH]3)c(C#N)c2-c2ccc(OC)cc2)cc1	0	25*	i	3	18	16
CC(C)Oc1ccc(S(=O)(=O)N2CCCCC2)cc1NC(=O)CN1C(=O)NC(C)(c2ccccc2)C1=O (configuration not stated)	/	i	i	2	3	10
CCCSc1cc(NCCOC(C)=O)c([N+](=O)[O-])c2nonc12	-6	i	i	1	-1	-2
O=C(Cn1[nH]c(=O)c2ccccc2c1=O)Nc1cccc(S(=O)(=O)N2CCCCCC2)c1	-5	100*	i	0	3	5
S=C(Nc1ccc(Cl)cc1Cl)Nc1ccccc1Oc1ccccc1	-11	i	i	2	-6	5
